Screening data: PubChem BioAssay, The Scripps Research Institute Molecular Screening Center
Rows were chosen to be rich in hits. Some 0.9% of all compounds tested hit in one or more screens of this group.
PPARg SRC2 recr – promotes SRC-2 coactivator recruitment by human PPARgamma; P37231; PPARgamma LBD-SRC-2 recruitment, biochemical; activation, % at 8 µM; actives 0.34% (n = 200,000); in the data active = activation above about 22%;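 also: 0% = vehicle and 100% = reference agonist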
Target sequence (P37231 whole entry, looked up, the tested form may be a part): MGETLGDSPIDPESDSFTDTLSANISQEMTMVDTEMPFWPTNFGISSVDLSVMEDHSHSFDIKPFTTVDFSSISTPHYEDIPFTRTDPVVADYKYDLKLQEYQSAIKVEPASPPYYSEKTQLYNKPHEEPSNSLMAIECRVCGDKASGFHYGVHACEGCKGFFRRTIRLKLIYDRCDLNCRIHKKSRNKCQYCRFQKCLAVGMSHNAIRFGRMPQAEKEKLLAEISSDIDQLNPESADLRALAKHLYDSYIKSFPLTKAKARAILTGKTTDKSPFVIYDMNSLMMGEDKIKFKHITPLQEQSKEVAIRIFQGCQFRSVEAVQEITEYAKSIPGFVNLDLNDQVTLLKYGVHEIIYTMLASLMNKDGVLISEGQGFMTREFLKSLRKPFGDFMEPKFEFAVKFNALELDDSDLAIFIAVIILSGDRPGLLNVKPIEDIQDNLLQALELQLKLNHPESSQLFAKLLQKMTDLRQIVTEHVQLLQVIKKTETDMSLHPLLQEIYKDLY
SRC1 TRFRET art – TR-FRET artefact, counter-screen to PPARgamma/SRC-1 agonist assay | TR-FRET detection artefact counter-screen, emission ratio; active compounds read high | TR-FRET ratio at 8 µM | actives 0.34% (n = 99,000) | AID 1051; in the data active = TR-FRET ratio above about 2300
SRC2 TRFRET art – TR-FRET artefact, counter-screen to PPARgamma/SRC-2 agonist assay | actives 0.4% (n = 200,000) | active compounds read high | TR-FRET ratio at 8 µM
PPARg SRC-1 ag – agonists of human PPARgamma SRC-1 coactivator recruitment; PPARgamma-SRC-1 coactivator recruitment biochemical assay; activation, % at 8 µM; P37231; actives 0.41% (n = 200,000); in the data active = activation above about 19%;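 also: 0% = DMSO and 100% = reference agonist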
SRC3 TRFRET art – TR-FRET artefact, counter-screen to PPARgamma/SRC-3 agonist assay; TR-FRET ratio at 8 µM; PPARgamma/SRC-3 format; active compounds read high; actives 0.39% (n = 99,000); AID 1048
PPARg SRC3 recr – promotes SRC-3 coactivator recruitment by human PPARgamma; P37231; biochemical PPARgamma/SRC-3 coactivator recruitment assay; activation, % at 8 µM; actives 0.26% (n = 200,000); in the data active = activation above about 23%;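 also: 0% = DMSO and 100% = reference agonist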
An asterisk follows results filed as active; nt = no result shown. Rule as the data show it, unless noted: active = TR-FRET ratio above about 2000; inactive = the rest.

SMILES | PPARg SRC2 recr | SRC1 TRFRET art | SRC2 TRFRET art | PPARg SRC-1 ag | SRC3 TRFRET art | PPARg SRC3 recr
Nc1nccc(-c2cccs2)n1 | 5 | 2012 | 2014* | -2 | 1787 | 4
COc1ccc(Nc2nc(N)nc(CSc3nccc(C)n3)n2)cc1 | 3 | nt | 1610 | 0 | nt | -8
CSc1ncccc1C(=O)OCC(=O)c1ccccc1Br | 0 | 1823 | 1616 | -5 | 1555 | -2
Cc1ccc(CN2CCNC(=O)C2CC(=O)N(Cc2c(C)nn(C)c2C)C2CC2)o1 (stereo not drawn) | 0 | 1775 | 1417 | 8 | 1715 | 4
COc1ccccc1CC(=O)Nc1ccc2c(c1)CCC2 | -1 | 1635 | 1373 | -7 | 1506 | 3
Cc1ccc(NC(=O)CSc2ncnc3ccccc23)cc1S(=O)(=O)N1CCCCCC1 | 6 | 1799 | 1930 | 8 | 2506* | 9
Cc1ccc(Sc2c(C=O)c3ccccc3n2C)cc1 | 9 | nt | 1743 | 7 | nt | -1
Cc1csc(SCC(=O)NC(=O)Cc2ccccc2)n1 | 14 | 1979 | 1717 | 8 | 1757 | 5
Cc1cc2c3c(c1C)C1(C(=O)N3C(C)(C)CC2C)C(C#N)=C(N)Oc2n[nH]c(C)c21 (stereo not drawn) | -1 | nt | 1275 | 3 | nt | 0
COC(=O)c1cccc(NC(=O)/C=C/c2cccc([N+](=O)[O-])c2)c1 | 0 | nt | 1465 | -4 | nt | -4
CCOc1ccc(N2CC(C(=O)Nc3cccc(S(=O)(=O)N4CCCCC4)c3)CC2=O)cc1 (stereo not drawn) | 6 | 1830 | 1639 | 12 | 1360 | 6
COc1cccc(Nc2nnc(SCC3CCCCO3)s2)c1 (stereo not drawn) | -1 | 1883 | 2017* | -4 | 1663 | 7
S=C(c1ccc(-c2ccc(Cl)cc2)o1)N1CCCCC1 | -6 | nt | 1533 | -2 | nt | -1
CC1CCc2c(sc3nc(SCC(=O)NCc4ccco4)nc(N)c23)C1 (stereo not drawn) | 14 | nt | 1582 | 21* | nt | 4
CSCCC(Nc1ncnc2ccc(Br)cc12)C(=O)O (stereo not drawn) | 14 | nt | 1874 | 4 | nt | 23
COc1ccc(C)cc1S(=O)(=O)N1CCCC(C(=O)NCC2CCCO2)C1 (stereo not drawn) | -7 | nt | 1474 | 0 | nt | 0
CCN(CC)CCN1C(=O)C(O)=C(C(=O)c2sc(C)nc2C)C1c1cccnc1 (stereo not drawn) | 2 | nt | 1457 | -13 | nt | 4
CSc1ccccc1NC(=O)c1cc2ncc(Br)cn2n1 | 6 | 2400* | 1853 | 19 | 2070* | 3
CSc1nsc(SCCN2C(=O)c3ccccc3C2=O)n1 | 13 | nt | 1599 | 3 | nt | 9
Clc1cccc2sc(N3CCN(c4ccccc4)CC3)nc12 | 28* | 2030 | 1671 | 1 | 1618 | -1
Cc1cc(C(=O)N/N=C/c2ccc(O)c([N+](=O)[O-])c2)n[nH]1 | 9 | 2220 | 1578 | 4 | 1716 | 8
Cc1ccccc1CC1(CO)CCCN(C(=O)CCC(=O)c2ccccc2)C1 (stereo not drawn) | 0 | 2022 | 1534 | 22* | 1671 | -1
COC(=O)c1ccc2c(=O)n(-c3ccccc3)c(=S)[nH]c2c1 | 0 | 1949 | 1472 | 1 | 1579 | 0
C=CCn1c(=S)[nH]c2sccc2c1=O | 9 | 1985 | 1612 | 7 | 1503 | 0
CC(=O)CSc1nc(N)c(C#N)c(-c2cccs2)c1C#N | -2 | nt | 1500 | 1 | nt | -4
SMILES | PPARg SRC2 recr | SRC1 TRFRET art | SRC2 TRFRET art | PPARg SRC-1 ag | SRC3 TRFRET art | PPARg SRC3 recr
Cn1c(SCc2cccnc2)nc2c(c1=O)SCC2 | 21 | 1719 | 2241* | 4 | 1534 | 0
CSc1ccccc1NC(=O)c1cc(-c2cccnc2)nc2ccc(Br)cc12 | 3 | 1916 | 1531 | 8 | 2157* | 9
Cc1cc(/C=C2/NC(=O)N(Cc3ccccc3F)C2=O)c(C)n1C | 23* | 1719 | 1764 | 1 | 1554 | 8
COc1cc(OC)cc(C(=O)N=c2sc3ccccc3n2C)c1 | 10 | 1871 | 1838 | 3 | 1632 | 3
O=C(Cc1cccs1)Nc1ccc(-c2nnc(-c3ccccc3)o2)cc1 | 11 | nt | 1692 | 21* | nt | 3
CCOc1ccccc1Nc1nnc(SCC(=O)Nc2nc(-c3ccc(OC)cc3)cs2)s1 | 7 | 2149 | 2038* | 6 | 1775 | 7
CC(C)(C)c1ccc(-c2nnc3sc(-c4ccncc4)nn23)cc1 | 190* | nt | 5672* | 0 | nt | -7
COc1ccc(Nc2nc(S(=O)(=O)c3ccc(C)cc3)c(Cl)s2)cc1 | 3 | 2100 | 1709 | 6 | 1860 | 23*
Cc1ccc2nc(SCC(=O)NCc3cccs3)c(C#N)cc2c1 | 1 | nt | 1428 | 42* | nt | -6
CC(=O)Nc1ccc(S(=O)(=O)Nc2nc3ccccc3nc2Sc2nncn2C)cc1 | 7 | nt | 2233* | 0 | nt | 0
COc1ccc(C2CC(c3ccccc3)=NN2C(=O)COC(=O)c2cc(S(=O)(=O)N3CCOCC3)ccc2Cl)cc1 (stereo not drawn) | -7 | 2224 | 2080* | -1 | 1778 | 4
Cc1ccc(-n2c(-c3nn(C)cc3Cl)n[nH]c2=S)cc1 | 6 | 1918 | 1643 | 4 | 1528 | 8
COc1cccc(C2C(C(=O)c3cccs3)=C(O)C(=O)N2CCN(C)C)c1OC (stereo not drawn) | 10 | nt | 1515 | -2 | nt | 1
Cc1ccc(-c2csc3nc(C)n(N)c(=O)c23)o1 | -1 | nt | 1385 | 6 | nt | 6
c1ccc(CC2CCCNC2)cc1 (stereo not drawn) | 5 | 1903 | 1630 | 1 | 1630 | 6
O=C(NCc1csc(-c2ccccc2)n1)c1ccco1 | -3 | nt | 1416 | 2 | nt | -11
CCOc1ccc2cc(C#N)c(SCC(=O)NC(C)CC)nc2c1 (stereo not drawn) | 16 | nt | 1580 | 32* | nt | 0
NC(=S)Nc1cccc2cc3ccccc3cc12 | 22* | nt | 1632 | 14 | nt | 16
CCOC(=O)c1c(C)[nH]c(C(=O)C(C)OC(=O)c2oc3ccccc3c2COC)c1C (stereo not drawn) | 0 | nt | 1377 | 0 | nt | -2
CN(CC(=O)NC(=O)NCc1ccccc1)Cc1cccc(Cl)c1Cl | 7 | 1903 | 1699 | 3 | 1469 | 6
Oc1c(Br)cc(Br)cc1C=NCc1ccc(F)cc1 | 7 | 2042 | 1663 | 21* | 1714 | 3
CCOC(=O)CS(=O)(=O)c1ccc(O)cc1 | 0 | 1801 | 1582 | 21* | 1704 | 3
CCC(=O)NC(=S)Nc1ccc(NC(=S)NC(=O)c2ccccc2)cc1 | 3 | 2679* | 1582 | 24* | 1626 | 3
